Measurements from PubChem BioAssay.
Values joined by “and” are separate entries in the source; they are usually repeats but may differ in a detail not shown here. Equal entries are not always repeated. Active and inactive are the calls of the source.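 Rule for the calls, unless noted: active = thallium flux through the channel raised or lowered by more than 3 SD from vehicle-only wells, actives on both sides; inactive = the rest.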

Tests used:
[1] = tested on: Hepatitis C virus NS3 helicase; test: blockers of NS3h binding to DNA – biochemical, fluorescence polarization, NIH Clinical Collection, primary screen (AID 743270; call rule not given here); settings: NS3 helicase binding to Cy5-dT15 DNA, stronger effect = higher value, concentration not given here
[2] = target: Single-stranded DNA-binding protein (Escherichia coli (strain K12)) (UniProt P0AGE0); test: SSB-ssDNA binding inhibitors – biochemical, fluorescence polarization, NIH Clinical Collection, counter-screen for HCV NS3 helicase inhibitor project (AID 743271; in the data active = inhibition above about 28%); settings: E. coli SSB-DNA binding, stronger effect = higher value, concentration not given here
[3] = compounds distorting NS3 helicase fluorescence signal – biochemical, NIH Clinical Collection, artefact control for HCV NS3 helicase inhibitor project (AID 743272; call rule not given here;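 note: HCV NS3 helicase with a Cy5 labelled single stranded DNA probe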); settings: fluorescence interference counterscreen, HCV NS3 helicase assay; stronger effect = lower value
[4] = Wnt pathway potentiators raising nuclear beta-catenin – imaging, WNT3A-conditioned medium, mouse C2C12, NPC library, primary screen (AID 1117326; in the data active = nuclear beta-catenin stimulation mostly above about 4.2%, no sharp cut-off; inactive = mostly below about 10%); settings: stronger effect = higher value
[5] = stimulators of insulin release from INS-1E, primary screen, cell-based, 5 mM glucose, NPC library (AID 1117329;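 active = compound raises insulin release from rat beta cells at 5 mM glucose, no numeric limit stated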); settings: rat INS-1E insulin secretion, at 10 µM, stronger effect = higher value
[6] = growth inhibition of GSK3B-pretreated HCT116 cells – cell-based, CellTiter-Glo, 0.2 to 20 µM (AID 1117336;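 active = compounds lowering colon cancer cell viability after pretreatment blocking the GSK3B kinase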); settings: HCT116 viability after GSK3B inhibitor, at 20 µM, stronger effect = higher value
[7] = inhibition of endothelial tube formation, primary screen, imaging, VEGF stimulated, CD31 staining, tube area, NPC library (AID 1117340;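 active = compound that reduces growth-factor-driven endothelial tube area in a mixed cell culture, no cutoff stated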); settings: VEGF-stimulated ADSC/ECFC co-culture, at 10 µM, stronger effect = higher value
[8] = GLP1 release stimulators, primary, NCI-H716, NPC library (AID 1117341;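 active = compound raises GLP1 secretion from the human gut endocrine cells, with no numeric limit stated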); settings: NCI-H716 cells, at 10 µM, stronger effect = higher value
[9] = HCT116 colon cancer cell growth inhibition, primary screen, CellTiter-Glo luminescence, NPC library (AID 1117342;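 active = compounds that lower survival of HCT116 colon cancer cells in the luminescence readout, no numeric limit stated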); settings: at 20 µM (top of the series)
[10] = reduced SW480 viability measured with CellTiter-Glo, NPC library, primary (AID 1117343;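 active = compounds that lower viability of the colon cancer cells in the luminescence readout, with no numeric limit stated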); settings: CellTiter-Glo luminescence; at 20 µM (top of the series)
[11] = NPC library primary testing for decreased DLD-1 cell viability via CellTiter-Glo (AID 1117346;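 active = compounds that lower survival of DLD-1 colon cancer cells in the luminescence readout, no cutoff given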); settings: DLD-1 viability, CellTiter-Glo luminescence; at 20 µM (top of the series)
[12] = target: 6-phosphogluconate dehydrogenase, decarboxylating (Homo sapiens) (UniProt P52209); test: inhibition of human phosphogluconate dehydrogenase – biochemical, recombinant enzyme, NADPH absorbance, primary screen (AID 1159550;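 active = at least 20% inhibition of 6-phosphogluconate dehydrogenase activity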); settings: recombinant 6PGD, NADPH absorbance 341 nm; at 10 µM; stronger effect = higher value
Sequence of 6-phosphogluconate dehydrogenase, decarboxylating (Homo sapiens) (P52209 whole entry, looked up): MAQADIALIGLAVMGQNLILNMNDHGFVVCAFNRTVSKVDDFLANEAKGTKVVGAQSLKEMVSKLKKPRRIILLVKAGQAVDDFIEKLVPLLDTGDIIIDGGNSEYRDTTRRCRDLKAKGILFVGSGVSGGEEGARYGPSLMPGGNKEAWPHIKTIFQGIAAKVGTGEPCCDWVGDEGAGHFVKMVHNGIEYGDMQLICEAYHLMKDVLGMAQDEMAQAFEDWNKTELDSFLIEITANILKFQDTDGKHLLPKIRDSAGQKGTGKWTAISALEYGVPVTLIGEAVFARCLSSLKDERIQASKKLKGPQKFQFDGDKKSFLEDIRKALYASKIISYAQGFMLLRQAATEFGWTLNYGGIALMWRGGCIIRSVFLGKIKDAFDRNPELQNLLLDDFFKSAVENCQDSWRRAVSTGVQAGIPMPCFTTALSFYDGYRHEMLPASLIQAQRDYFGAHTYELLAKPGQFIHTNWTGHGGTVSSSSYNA

[13] = EMT-state selective cytotoxicity in co-culture – imaging, PC-3E GFP, TEM4-18 mCherry, primary screen (AID 1345086;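 active = compounds killing one labelled cell type while sparing the other, by normalised counts and ratio limits, not self-fluorescent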;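 for all read-outs here: cells exposed to compound for 72 h before imaging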;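 for red/green cell ratio (normalised): normalised mesenchymal count divided by normalised epithelial count so high means epithelial killing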); settings: PC-3E GFP / TEM4-18 mCherry co-culture, imaging cell counts, at 1 µM; for red/green cell ratio (normalised): actives lie on both sides, counts scaled to control wells, 1 = unselective
[14] = MELAS cybrid and Rieske KO viability enhancers – cell-based, MELAS cybrids, Rieske KO mouse fibroblasts, CellTiter-Glo, primary screen (AID 1508586;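 active = mean z-score across replicates of 1.96 or higher in either the MELAS or the Rieske mutant cell line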;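 note: z relative to plate mean and SD of compound and empty wells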); settings: low glucose
[15] = target: NAD(+) hydrolase SARM1 (Homo sapiens) (UniProt Q6SZW1); test: blocking NAD cleavage by SARM1 SAM-TIR – cell lysate, NAD-Glo luminescence (AID 1508614;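 active = compound whose remaining NAD level is above about 45 nM, limit read from the data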;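 note: higher remaining NAD means stronger inhibition of SARM1 NADase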); settings: SAM-TIR HEK293T lysate NADase, at 1 µM, stronger effect = higher value
Sequence of NAD(+) hydrolase SARM1 (Homo sapiens) (Q6SZW1 whole entry, looked up, the tested form may be a part): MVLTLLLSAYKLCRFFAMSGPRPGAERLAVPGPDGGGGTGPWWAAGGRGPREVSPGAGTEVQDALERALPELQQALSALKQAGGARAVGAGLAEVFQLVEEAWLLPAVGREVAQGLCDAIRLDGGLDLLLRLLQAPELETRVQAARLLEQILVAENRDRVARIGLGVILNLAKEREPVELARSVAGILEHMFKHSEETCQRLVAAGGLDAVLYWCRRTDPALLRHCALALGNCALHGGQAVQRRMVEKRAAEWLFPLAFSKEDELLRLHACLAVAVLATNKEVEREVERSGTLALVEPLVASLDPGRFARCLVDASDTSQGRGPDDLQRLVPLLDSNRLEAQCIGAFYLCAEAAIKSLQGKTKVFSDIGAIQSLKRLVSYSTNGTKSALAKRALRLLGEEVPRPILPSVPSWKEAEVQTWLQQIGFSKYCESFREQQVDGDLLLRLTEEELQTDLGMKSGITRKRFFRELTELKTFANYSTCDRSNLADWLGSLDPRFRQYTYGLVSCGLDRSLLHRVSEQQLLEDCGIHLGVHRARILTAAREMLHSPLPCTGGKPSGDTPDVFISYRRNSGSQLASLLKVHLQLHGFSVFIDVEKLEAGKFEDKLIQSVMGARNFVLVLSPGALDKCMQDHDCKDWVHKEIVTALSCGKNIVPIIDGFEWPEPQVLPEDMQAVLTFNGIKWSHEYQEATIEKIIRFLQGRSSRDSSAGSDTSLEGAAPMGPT

[16] = target: Mitogen-activated protein kinase 7 (Homo sapiens) (UniProt Q13164); test: Gal4-ERK5 driven luciferase induction – cell-based, HTS, primary screen (AID 1508626;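 active = luciferase signal above three times the same-plate solvent-only control wells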;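 note: luciferase driven by Gal4-ERK5 fusion binding five Gal4 sites before minimal TATA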); settings: HeLa Gal4-ERK5 transactivation, 18 h, at 5 µM, stronger effect = higher value
Sequence of Mitogen-activated protein kinase 7 (Homo sapiens) (Q13164 whole entry, looked up, the tested form may be a part): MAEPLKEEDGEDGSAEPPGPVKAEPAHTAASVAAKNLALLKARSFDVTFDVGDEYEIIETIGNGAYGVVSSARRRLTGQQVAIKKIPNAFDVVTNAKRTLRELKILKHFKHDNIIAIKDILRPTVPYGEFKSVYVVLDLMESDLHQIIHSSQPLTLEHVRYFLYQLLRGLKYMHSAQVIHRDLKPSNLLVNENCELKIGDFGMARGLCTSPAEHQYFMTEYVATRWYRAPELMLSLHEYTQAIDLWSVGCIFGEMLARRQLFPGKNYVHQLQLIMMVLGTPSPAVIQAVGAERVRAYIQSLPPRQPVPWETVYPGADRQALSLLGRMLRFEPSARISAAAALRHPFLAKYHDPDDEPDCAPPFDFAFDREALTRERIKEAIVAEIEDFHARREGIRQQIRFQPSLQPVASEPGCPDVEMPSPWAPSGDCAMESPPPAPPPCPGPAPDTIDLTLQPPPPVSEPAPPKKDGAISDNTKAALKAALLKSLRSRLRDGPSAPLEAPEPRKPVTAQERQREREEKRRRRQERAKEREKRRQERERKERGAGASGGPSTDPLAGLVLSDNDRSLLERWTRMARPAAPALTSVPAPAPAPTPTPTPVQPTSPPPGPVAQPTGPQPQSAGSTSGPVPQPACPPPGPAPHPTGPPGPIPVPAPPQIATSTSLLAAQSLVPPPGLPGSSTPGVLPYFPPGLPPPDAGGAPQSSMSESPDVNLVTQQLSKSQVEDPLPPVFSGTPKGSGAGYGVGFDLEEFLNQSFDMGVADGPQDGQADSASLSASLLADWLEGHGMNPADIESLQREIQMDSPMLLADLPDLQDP

[17] = tested on: F380Y; test: BK channel mutant inhibitors and activators – cell-based, U2OS BacMam, thallium flux, beta subunits, selectivity assay, profiling panel (AID 1259406); settings: U2OS BacMam BK variants, at 30 µM;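 note: initial slope of Thallos dye fluorescence rise after thallium is added; log ratio against the mean of 0.3% DMSO vehicle wells on the same plate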
[18] = tested on: F380Y/beta2Delta; test: as above; settings: U2OS BacMam BK variants, at 30 µM
[19] = target: Calcium-activated potassium channel subunit alpha-1 (Homo sapiens) + Leucine-rich repeat-containing protein 26 (Homo sapiens) (UniProt Q12791+Q2I0M4); test: as above; settings: U2OS BacMam BK variants, F380Y/Slo1WT/gamma1, at 30 µM
Sequence of Calcium-activated potassium channel subunit alpha-1 (Homo sapiens) + Leucine-rich repeat-containing protein 26 (Homo sapiens) (Q2I0M4 whole entry, looked up, one chain of several): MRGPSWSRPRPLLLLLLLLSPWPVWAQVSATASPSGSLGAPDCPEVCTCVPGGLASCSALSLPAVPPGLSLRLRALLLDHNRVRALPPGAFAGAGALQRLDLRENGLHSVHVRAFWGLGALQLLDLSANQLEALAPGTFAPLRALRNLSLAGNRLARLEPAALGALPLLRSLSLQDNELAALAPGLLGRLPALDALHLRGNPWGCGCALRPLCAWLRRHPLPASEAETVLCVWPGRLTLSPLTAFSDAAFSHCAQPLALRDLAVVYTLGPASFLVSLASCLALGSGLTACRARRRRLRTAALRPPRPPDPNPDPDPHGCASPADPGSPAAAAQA

[20] = viability loss with induced miR-34 in A549 – imaging, A549 dox-inducible miR-34, nuclei and caspase counts, primary screen (AID 1347080;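 active = compounds whose cell count with miR-34 switched on is under 0.7 times the count with it off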); settings: A549 miR-34 inducible, Hoechst nuclei count, 48 h
[21] = measured here: epithelial PC-3E GFP cell survival
[22] = measured here: mesenchymal TEM4-18 mCherry cell survival
[23] = MELAS cybrid survival, CellTiter-Glo 48 h, stronger effect = higher value
[24] = Rieske KO mouse fibroblast survival, CellTiter-Glo 72 h
[25] = stronger effect = lower value, cell number ratio, induced over uninduced
[26] = measured here: relative caspase fold change +Dox/-Dox
[27] = measured here: total cells with miR-34 induction, stronger effect = lower value
[28] = measured here: total cells without miR-34 induction

CN(CCOc1ccc(CC2SC(=O)NC2=O)cc1)c1ccccn1 (stereo not given)
inhibition [1]: -1.19% (inactive)
inhibition [2]: 4.52% (inactive) and -0.87% (inactive)
fluorescence ratio [3]: 1.01 (inactive) and 0.96 (inactive)
nuclear beta-catenin stimulation ([4]; at 10 µM): 4.7% (inactive)
nuclear beta-catenin stimulation ([4]; stimulation, at 2 µM): 0.1%
insulin secretion stimulation [5]: -0.5% (inactive)
viability decrease [6]: -166% (inactive)
tube area decrease [7]: -11.1% (inactive)
GLP1 secretion stimulation [8]: -2.5% (inactive)
inhibition of viability [9]: -4.27% (inactive)
viability decrease (inhibition) [10]: 17.9% (inactive)
viability decrease (inhibition) [11]: -28.4% (inactive)
inhibition [12]: -0.784% (inactive)
red/green cell ratio (normalised) [13]: 0.92 (inactive)
normalised cell number [13, 21]: 1.63
normalised cell number [13, 22]: 1.5
z-score [14, 23]: -0.369 (inactive) and -0.527 (inactive)
z-score [14, 24]: 0.76 and -1.4
remaining NAD [15]: 10 nM (inactive)
luciferase signal [16]: 72 AU (inactive)
log fold change Tl+ flux [17]: -0.00159 (inactive) and 0.0548 (inactive)
log fold change Tl+ flux [18]: -0.0425 (inactive) and 0.0999 (inactive)
log fold change Tl+ flux [19]: -0.00356 (inactive) and 0.0332 (inactive)

CO[C@@]1(NC(=O)Cc2cccs2)C(=O)N2C(C(=O)O)=C(COC(N)=O)CS[C@@H]21
inhibition [1]: 0.45% (inactive)
inhibition [2]: 27.7% (active)
fluorescence ratio [3]: 1.01 (inactive)
nuclear beta-catenin stimulation ([4]; at 10 µM): -1.4% (inactive)
nuclear beta-catenin stimulation ([4]; stimulation, at 2 µM): -0.5%
insulin secretion stimulation [5]: 2.1% (inactive)
viability decrease [6]: -11.8% (inactive)
tube area decrease [7]: 26.2% (inactive)
GLP1 secretion stimulation [8]: -1.2% (inactive)
inhibition of viability [9]: 14.8% (inactive)
viability decrease (inhibition) [10]: 8.9% (inactive)
viability decrease (inhibition) [11]: -14.4% (inactive)
inhibition [12]: 8.52% (inactive)
red/green cell ratio (normalised) [13]: 1.1 (inactive)
normalised cell number [13, 21]: 0.99
normalised cell number [13, 22]: 1.09
fold change [20, 25]: 1.01 (inactive) and 0.868 (inactive) and 0.891 (inactive)
fold change [20, 26]: 8.44 and 1.64 and 2.66
cell count [20, 27]: 10400 and 9040 and 11300
cell count [20, 28]: 10300 and 10400 and 12700
z-score [14, 23]: 0.626 (inactive)
z-score [14, 24]: -0.518
remaining NAD [15]: 10 nM (inactive)
luciferase signal [16]: 108 AU (inactive)
log fold change Tl+ flux [17]: 0.0585 (inactive)
log fold change Tl+ flux [18]: -0.00432 (inactive)
log fold change Tl+ flux [19]: -0.0176 (inactive)

OCCN1CCN(CCCN2c3ccccc3Sc3ccc(C(F)(F)F)cc32)CC1
inhibition [1]: -6.33% (inactive)
inhibition [2]: 5.91% (inactive)
fluorescence ratio [3]: 0.82 (inactive)
nuclear beta-catenin stimulation ([4]; at 10 µM): 39.2% (inactive)
nuclear beta-catenin stimulation ([4]; stimulation, at 2 µM): 6.3%
insulin secretion stimulation [5]: 8.85% (inactive)
viability decrease [6]: 118% (active)
tube area decrease [7]: 98.9% (active)
GLP1 secretion stimulation [8]: 15.4% (inactive)
inhibition of viability [9]: 124% (active)
viability decrease (inhibition) [10]: 157% (active)
viability decrease (inhibition) [11]: 101% (active)
inhibition [12]: 10.2% (inactive)
red/green cell ratio (normalised) [13]: 1.23 (inactive)
normalised cell number [13, 21]: 0.78
normalised cell number [13, 22]: 0.95
z-score [14, 23]: -1.28 (inactive) and 0.571 (inactive)
z-score [14, 24]: -0.139 and 0.376
remaining NAD [15]: 10 nM (inactive)
luciferase signal [16]: 28 AU (inactive)
log fold change Tl+ flux [17]: 0.235 (active)
log fold change Tl+ flux [18]: 0.167 (active)
log fold change Tl+ flux [19]: 0.0357 (inactive)

NS(=O)(=O)c1cc2c(cc1C(F)(F)F)NC(Cc1ccccc1)NS2(=O)=O (stereo not given)
inhibition [1]: -0.45% (inactive)
inhibition [2]: 1.05% (inactive)
fluorescence ratio [3]: 0.99 (inactive)
nuclear beta-catenin stimulation ([4]; at 10 µM): 0.1% (inactive)
nuclear beta-catenin stimulation ([4]; stimulation, at 2 µM): 1.7%
insulin secretion stimulation [5]: 0.8% (inactive)
viability decrease [6]: -5.2% (inactive)
tube area decrease [7]: -25.6% (inactive)
GLP1 secretion stimulation [8]: 1.6% (inactive)
inhibition of viability [9]: -9.63% (inactive)
viability decrease (inhibition) [10]: 18.1% (inactive)
viability decrease (inhibition) [11]: -18.1% (inactive)
inhibition [12]: -18.8% (inactive)
red/green cell ratio (normalised) [13]: 1.09 (inactive)
normalised cell number [13, 21]: 1.12
normalised cell number [13, 22]: 1.22
fold change [20, 25]: 0.994 (inactive) and 0.853 (inactive) and 0.857 (inactive)
fold change [20, 26]: 3.31 and 1.41 and 3.71
cell count [20, 27]: 10000 and 8170 and 11600
cell count [20, 28]: 10100 and 9580 and 13500
z-score [14, 23]: 0.478 (inactive)
z-score [14, 24]: -0.203
remaining NAD [15]: 10 nM (inactive)
luciferase signal [16]: 36 AU (inactive)
log fold change Tl+ flux [17]: 0.0508 (inactive)
log fold change Tl+ flux [18]: 0.0485 (inactive)
log fold change Tl+ flux [19]: -0.0118 (inactive)

CC(C)(C)NCC(O)COc1cccc2c1C[C@H](O)[C@H](O)C2 (stereo not given in full)
inhibition [1]: -1.36% (inactive)
inhibition [2]: 0.29% (inactive)
fluorescence ratio [3]: 0.9 (inactive)
nuclear beta-catenin stimulation ([4]; at 10 µM): 1.8% (inactive)
nuclear beta-catenin stimulation ([4]; stimulation, at 2 µM): -0.2%
insulin secretion stimulation [5]: -1.2% (inactive)
viability decrease [6]: -26.3% (inactive)
tube area decrease [7]: 13.1% (inactive)
GLP1 secretion stimulation [8]: -1.3% (inactive)
inhibition of viability [9]: 4.4% (inactive)
viability decrease (inhibition) [10]: 2.8% (inactive)
viability decrease (inhibition) [11]: -5.7% (inactive)
inhibition [12]: 6.69% (inactive)
red/green cell ratio (normalised) [13]: 1.06 (inactive)
normalised cell number [13, 21]: 1.04
normalised cell number [13, 22]: 1.1
fold change [20, 25]: 0.964 (inactive) and 0.863 (inactive)
fold change [20, 26]: 2.62 and 3.63
cell count [20, 27]: 10500 and 11100
cell count [20, 28]: 10900 and 12900
z-score [14, 23]: 0.625 (inactive)
z-score [14, 24]: -0.345
remaining NAD [15]: 10 nM (inactive)
luciferase signal [16]: 100 AU (inactive)
log fold change Tl+ flux [17]: 0.0119 (inactive)
log fold change Tl+ flux [18]: 0.0306 (inactive)
log fold change Tl+ flux [19]: 0.00167 (inactive)

CCn1cc(C(=O)O)c(=O)c2cc(F)c(N3CCN(C)CC3)cc21
nuclear beta-catenin stimulation ([4]; at 10 µM): 3.6% (inactive)
nuclear beta-catenin stimulation ([4]; stimulation, at 2 µM): 1.2%
insulin secretion stimulation [5]: -0.5% (inactive)
viability decrease [6]: -12.5% (inactive)
tube area decrease [7]: 25.6% (inactive)
GLP1 secretion stimulation [8]: 3.5% (inactive)
inhibition of viability [9]: -14.7% (inactive)
viability decrease (inhibition) [10]: -27.3% (inactive)
viability decrease (inhibition) [11]: -10.3% (inactive)
inhibition [12]: 5% (inactive)
red/green cell ratio (normalised) [13]: 1.22 (inactive)
normalised cell number [13, 21]: 1.13
normalised cell number [13, 22]: 1.38
remaining NAD [15]: 10 nM (inactive)
luciferase signal [16]: 56 AU (inactive)
log fold change Tl+ flux [17]: -0.0273 (inactive)
log fold change Tl+ flux [18]: -0.0112 (inactive)
log fold change Tl+ flux [19]: -0.0628 (inactive)
